According to PubChem BioAssay (NCI):
The panel holds about 79,000 compounds, 15% with a hit somewhere; the sample as a whole holds those more often. The source made the active and inactive calls. No stated cut-off is given here; in the data, active means growth inhibition above about 70%; inactive means the rest.

Assays:
[1] = NCI Yeast Anticancer Drug Screen. Data for the rad52 strain (AID 147);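 further: 0% = growth of vehicle-treated control cultures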; settings: S. cerevisiae rad52 mutant growth inhibition, stronger effect = higher value
In short: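 Here a repair-compromised yeast strain receives each compound; its growth is then quantified and normalised to vehicle-only controls.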

[2] = NCI Yeast Anticancer Drug Screen. Data for the wt1 strain (AID 149);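 further: 0% = growth of vehicle-treated wt1 cultures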; settings: S. cerevisiae wt1 strain (SPY 50644) growth inhibition, stronger effect = higher value
In short: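 Readout: yeast growth inhibition, normalised to vehicle controls, in the wt1 strain exposed to test compounds.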

[3] = NCI Yeast Anticancer Drug Screen. Data for the rad50EPP+ strain (AID 151);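 further: 0% = growth of vehicle-treated control cultures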; settings: S. cerevisiae rad50 mutant strain, stronger effect = higher value
In short: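 Read-out is yeast growth inhibition relative to vehicle; cells used were the rad50EPP+ strain.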

[4] = NCI Yeast Anticancer Drug Screen. Data for the mgt1 strain (AID 153); settings: S. cerevisiae mgt1 mutant growth inhibition, stronger effect = higher value
In short: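 Measured: inhibition of mgt1 yeast growth by compound, normalized to vehicle-treated cultures.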

[5] = NCI Yeast Anticancer Drug Screen. Data for the rad50 strain (AID 155);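 further: 0% = growth of vehicle-only cultures of the same strain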; settings: S. cerevisiae rad50 strain growth inhibition, stronger effect = higher value
In short: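 Compounds were tested on a yeast strain with an engineered DNA damage repair alteration; the reported value is growth inhibition normalised to vehicle treatment.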

[6] = NCI Yeast Anticancer Drug Screen. Data for the mec2-1 strain (AID 157); settings: S. cerevisiae mec2-1 strain, stronger effect = higher value
In short: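 Using mec2-1 yeast: add compound, measure growth, express inhibition versus vehicle-treated cultures.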

[7] = NCI Yeast Anticancer Drug Screen. Data for the rad14 strain (AID 159);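 further: 0% = growth of vehicle-treated control cultures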; settings: S. cerevisiae rad14 strain growth inhibition, stronger effect = higher value
In short: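 Compound-treated yeast with a defined DNA-repair lesion; growth inhibition normalised to vehicle-treated cultures.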

[8] = NCI Yeast Anticancer Drug Screen. Data for the sgs1 mgt1 strain (AID 161);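 further: 0% = growth of cultures given vehicle only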; settings: S. cerevisiae sgs1 mgt1 strain, stronger effect = higher value
In short: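 Percent growth inhibition was derived by comparing compound-exposed mutant yeast with vehicle-exposed cultures. The strain carries alterations in DNA damage repair.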

[9] = NCI Yeast Anticancer Drug Screen. Data for the CLN2oe strain (AID 163);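 further: 0% = growth of vehicle-only control cultures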; settings: S. cerevisiae CLN2oe strain, stronger effect = higher value
In short: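 Whole-cell yeast growth assay. A strain engineered for altered cell-cycle control received compound, and inhibition relative to vehicle-treated cultures was recorded.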

[10] = NCI Yeast Anticancer Drug Screen. Data for the cln2 rad14 strain (AID 165);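 further: 0% = growth equal to vehicle treated cultures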; settings: S. cerevisiae cln2 rad14 strain, stronger effect = higher value
In short: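 Yeast strain cln2 rad14, bearing defects in cell cycle control and DNA repair, serves as the test system; values reflect growth inhibition compared with vehicle.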

[11] = NCI Yeast Anticancer Drug Screen. Data for the bub3 strain (AID 167); settings: S. cerevisiae bub3 mutant strain, stronger effect = higher value
In short: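 Growth of a checkpoint-deficient yeast mutant is measured after compound exposure. Values represent inhibition relative to vehicle.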

[12] = NCI Yeast Anticancer Drug Screen. Data for the wt2 strain (AID 169);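 further: 0% = growth of vehicle-treated yeast cultures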; settings: S. cerevisiae wt2 strain growth inhibition, stronger effect = higher value
In short: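 Treated yeast vs. vehicle-treated yeast: growth inhibition determined.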

[13] = NCI Yeast Anticancer Drug Screen. Data for the mlh1 strain (AID 171);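 further: 0% = growth of vehicle-treated control cultures of the same strain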; settings: S. cerevisiae mlh1 strain growth inhibition, stronger effect = higher value
In short: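 A yeast strain with a defined genetic lesion serves as the test organism. Cultures receive compound or vehicle, and growth is measured.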

[14] = NCI Yeast Anticancer Drug Screen. Data for the sgs1 strain (AID 173);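 further: 0% = growth of vehicle-only control cultures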; settings: S. cerevisiae sgs1 mutant, stronger effect = higher value
In short: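 A genetically defined yeast mutant is incubated with the test compound, and its growth is compared to that of the same strain given vehicle.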

[15] = NCI Yeast Anticancer Drug Screen. Data for the mlh1 rad18 strain (AID 175); settings: S. cerevisiae mlh1 rad18 strain growth inhibition, stronger effect = higher value
In short: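 Steps: expose repair-defective yeast to compound; measure growth; express inhibition against vehicle-treated controls.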

[16] = NCI Yeast Anticancer Drug Screen. Data for the rad18 strain (AID 177); settings: S. cerevisiae rad18 mutant growth inhibition, stronger effect = higher value
In short: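 Measured value is growth inhibition of a yeast strain bearing a DNA repair alteration, referenced to vehicle-treated cells.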

[17] = at 5.0 µM (retest, dose inferred, filed as 0.5)
[18] = at 50.0 µM (retest, dose inferred, filed as 5.0)

Measured: growth inhibition

O=C(Nc1ccc(Cl)cc1)OCC#CCCl
active: [3]; at 1.2 µM 76% | [3]; at 3.7 µM 92% | [3]; at 11.0 µM 97% | [3]; at 33.0 µM 98% | [3]; at 100.0 µM 98% | [4]; at 1.2 µM 89% | [4]; at 3.7 µM 96% | [4]; at 11.0 µM 98% | [4]; at 33.0 µM 98% | [4]; at 100.0 µM 98% | [8]; [17] 96% | [8]; [18] 98% | [8]; at 50.0 µM 96.7% | [12]; at 1.2 µM 95% | [12]; at 3.7 µM 98% | [12]; at 11.0 µM 99% | [12]; at 33.0 µM 99% | [12]; at 100.0 µM 99% | [13]; at 1.2 µM 83% | [13]; at 3.7 µM 94% | [13]; at 11.0 µM 97% | [13]; at 33.0 µM 98% | [13]; at 100.0 µM 98% | [14]; at 1.2 µM 93% | [14]; at 3.7 µM 96% | [14]; at 11.0 µM 98% | [14]; at 33.0 µM 98% | [14]; at 100.0 µM 98%
inactive: [1]; at 1.2 µM 5% | [1]; at 3.7 µM -1% | [1]; at 11.0 µM 15% | [1]; at 33.0 µM 16% | [1]; at 100.0 µM 27% | [2]; at 1.2 µM -1% | [2]; at 3.7 µM 1% | [2]; at 11.0 µM 12% | [2]; at 33.0 µM 10% | [2]; at 100.0 µM 9% | [5]; at 1.2 µM -4% | [5]; at 3.7 µM -9% | [5]; [17] 8% | [5]; at 11.0 µM -6% | [5]; at 33.0 µM 15% | [5]; [18] 7% | [5]; at 50.0 µM 10.9% | [5]; at 100.0 µM 28% | [6]; at 1.2 µM 3% | [6]; at 3.7 µM 3% | [6]; [17] 6% | [6]; at 11.0 µM 4% | [6]; at 33.0 µM 2% | [6]; [18] 18% | [6]; at 50.0 µM 2.65% | [6]; at 100.0 µM 8% | [7]; at 1.2 µM 3% | [7]; at 3.7 µM 12% | [7]; at 11.0 µM -5% | [7]; at 33.0 µM -4% | [7]; at 100.0 µM 24% | [9]; at 1.2 µM -6% | [9]; at 3.7 µM -3% | [9]; at 11.0 µM -3% | [9]; at 33.0 µM 1% | [9]; at 100.0 µM 2% | [10]; [17] 5% | [10]; [18] 7% | [10]; at 50.0 µM -19.2% | [11]; at 1.2 µM -1% | [11]; at 3.7 µM 3% | [11]; [17] 4% | [11]; at 11.0 µM 4% | [11]; at 33.0 µM 3% | [11]; [18] 23% | [11]; at 50.0 µM 18.1% | [11]; at 100.0 µM 1% | [15]; [17] 9% | [15]; [18] 46% | [15]; at 50.0 µM 6.8% | [16]; at 1.2 µM -5% | [16]; at 3.7 µM 6% | [16]; at 11.0 µM 11% | [16]; at 33.0 µM 10% | [16]; at 100.0 µM 52%

CN(C)CCn1c2c3ccccc3ccc2c2oc(=O)c3ccccc3c21
active: [1]; at 11.0 µM 94% | [1]; at 33.0 µM 98% | [1]; at 100.0 µM 97% | [2]; at 33.0 µM 92% | [2]; at 100.0 µM 92% | [3]; at 11.0 µM 94% | [3]; at 33.0 µM 97% | [3]; at 100.0 µM 94% | [4]; at 33.0 µM 96% | [4]; at 100.0 µM 93% | [5]; at 11.0 µM 93% | [5]; at 33.0 µM 97% | [5]; [18] 95% | [5]; at 50.0 µM 86.5% | [5]; at 100.0 µM 92% | [6]; at 33.0 µM 95% | [6]; [18] 98% | [6]; at 50.0 µM 88.3% | [6]; at 100.0 µM 91% | [7]; at 33.0 µM 95% | [7]; at 100.0 µM 91% | [8]; [18] 93% | [8]; at 50.0 µM 89% | [9]; at 33.0 µM 90% | [9]; at 100.0 µM 89% | [10]; [18] 93% | [10]; at 50.0 µM 84.5% | [11]; at 33.0 µM 93% | [11]; [18] 95% | [11]; at 50.0 µM 86.8% | [11]; at 100.0 µM 95% | [12]; at 33.0 µM 95% | [12]; at 100.0 µM 95% | [13]; at 33.0 µM 95% | [13]; at 100.0 µM 92% | [14]; at 33.0 µM 93% | [14]; at 100.0 µM 92% | [15]; [18] 96% | [15]; at 50.0 µM 82.7% | [16]; at 33.0 µM 94% | [16]; at 100.0 µM 91%
inactive: [1]; at 1.2 µM 24% | [1]; at 3.7 µM 21% | [2]; at 1.2 µM 13% | [2]; at 3.7 µM 8% | [2]; at 11.0 µM 35% | [3]; at 1.2 µM 19% | [3]; at 3.7 µM 54% | [4]; at 1.2 µM -7% | [4]; at 3.7 µM 10% | [4]; at 11.0 µM 49% | [5]; at 1.2 µM 21% | [5]; at 3.7 µM 51% | [5]; [17] 52% | [6]; at 1.2 µM 17% | [6]; at 3.7 µM 12% | [6]; [17] -12% | [6]; at 11.0 µM 40% | [7]; at 1.2 µM 3% | [7]; at 3.7 µM -2% | [7]; at 11.0 µM 35% | [8]; [17] -1% | [9]; at 1.2 µM -2% | [9]; at 3.7 µM -3% | [9]; at 11.0 µM 36% | [10]; [17] 4% | [11]; at 1.2 µM -8% | [11]; at 3.7 µM 10% | [11]; [17] 3% | [11]; at 11.0 µM 19% | [12]; at 1.2 µM 12% | [12]; at 3.7 µM 3% | [12]; at 11.0 µM 41% | [13]; at 1.2 µM -10% | [13]; at 3.7 µM -6% | [13]; at 11.0 µM 42% | [14]; at 1.2 µM 12% | [14]; at 3.7 µM 16% | [14]; at 11.0 µM 50% | [15]; [17] 10% | [16]; at 1.2 µM 0% | [16]; at 3.7 µM -7% | [16]; at 11.0 µM 53%
